Active and inactive are the calls of the source. The calls were made as follows: active = hit-call score of the fitted dose curve at least 0.9, where 1 is the maximum; inactive = score below 0.9.
Assays:
Settings in all cases: mRNA level, 48 h; actives raise or lower the signal
[1] = read-out: 3-Hydroxy-3-Methylglutaryl-CoA Synthase 2 (HMGCS2), HMGCS2 (gene 3158); test: LTEA_HepaRG_HMGCS2: Life Technologies and Expression Analysis (LTEA) Assay for 3-Hydroxy-3-Methylglutaryl-CoA Synthase 2 (HMGCS2) using HepaRG (AID 2283504)
In short: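 This steatosis marker was read as HMGCS2 mRNA change in HepaRG cells treated 48 h with up to 100 uM chemical. Normalisation used housekeeping genes; activity in either direction was fitted relative to 0.5% DMSO vehicle.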

[2] = read-out: Insulin Like Growth Factor 1 (IGF1), IGF1 (gene 3479); test: LTEA_HepaRG_IGF1: Life Technologies and Expression Analysis (LTEA) Assay for Insulin Like Growth Factor 1 (IGF1) using HepaRG (AID 2283506)
In short: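 qRT-PCR readout of IGF1 mRNA, normalized to three housekeeping genes, after 48 h chemical exposure of HepaRG cells. Concentrations: 8-point half-log series, top 100 uM, 0.5% DMSO vehicle. Gain or loss fitted against DMSO baseline.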

[3] = read-out: Interleukin 6 (IL6), IL6 (gene 3569); test: LTEA_HepaRG_IL6: Life Technologies and Expression Analysis (LTEA) Assay for Interleukin 6 (IL6) using HepaRG (AID 2283509)
In short: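 qRT-PCR read-out of IL6 transcript, normalized to three housekeeping genes, after 48 h chemical exposure of HepaRG cells; 8-point half-log series, top 100 uM, 0.5% DMSO vehicle. Bidirectional curve fitting against DMSO baseline.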

[4] = read-out: Interleukin 6 Receptor (IL6R), IL6R (gene 3570); test: LTEA_HepaRG_IL6R: Life Technologies and Expression Analysis (LTEA) Assay for Interleukin 6 Receptor (IL6R) using HepaRG (AID 2283510)
In short: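 HepaRG, 48 h exposure, 8-pt half-log series, top 100 uM, 0.5% DMSO vehicle, duplicates. Read-out: TaqMan qRT-PCR of IL6R transcript, housekeeping-gene normalized. Gain or loss fitted relative to DMSO baseline.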

[5] = read-out: Potassium channel subfamily K member 1 (KCNK1), KCNK1 (gene 3775); test: LTEA_HepaRG_KCNK1: Life Technologies and Expression Analysis (LTEA) Assay for Potassium channel subfamily K member 1 (KCNK1) using HepaRG (AID 2283511)
In short: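 HepaRG, 48 h exposure, 8-pt half-log series top 100 uM, 0.5% DMSO vehicle, duplicates. Readout: KCNK1 transcript by qRT-PCR (Fluidigm array), housekeeping-normalized; bidirectional curve fit relative to DMSO baseline.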

[6] = read-out: Keratin 19 (KRT19), KRT19 (gene 3880); test: LTEA_HepaRG_KRT19: Life Technologies and Expression Analysis (LTEA) Assay for Keratin 19 (KRT19) using HepaRG (AID 2283512)
In short: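 Readout is qRT-PCR of KRT19 mRNA, normalized to ACTB, GAPDH and POLR2A, from HepaRG cells treated 48 h with eight-point half-log dilutions topping at 100 uM. Activity in either direction is scored relative to 0.5% DMSO vehicle.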

[7] = read-out: JUN Transcription Factor, JUN (gene 3725); test: LTEA_HepaRG_JUN: Life Technologies and Expression Analysis (LTEA) Assay for JUN Transcription Factor using HepaRG (AID 2283513)
In short: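 HepaRG, 48 h exposure, 8-pt half-log series top 100 uM, 0.5% DMSO, duplicate. JUN mRNA by qRT-PCR (Fluidigm), housekeeping-normalized (ACTB/GAPDH/POLR2A); bidirectional curve fit vs DMSO baseline.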

[8] = read-out: Lipase C (LIPC), LIPC (gene 3990); test: LTEA_HepaRG_LIPC: Life Technologies and Expression Analysis (LTEA) Assay for Lipase C (LIPC) using HepaRG (AID 2283514)
In short: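 HepaRG, 48 h exposure, 8-pt half-log series from 100 uM in 0.5% DMSO, duplicates. Readout: LIPC mRNA by Fluidigm qRT-PCR, housekeeping-normalized (ACTB/GAPDH/POLR2A). Gain or loss fitted bidirectionally against DMSO baseline.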

[9] = read-out: Lipoprotein lipase (LPL), LPL (gene 4023); test: LTEA_HepaRG_LPL: Life Technologies and Expression Analysis (LTEA) Assay for Lipoprotein lipase (LPL) using HepaRG (AID 2283515)
In short: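 HepaRG, 48 h exposure, 8-pt half-log dilutions from 100 uM, 0.5% DMSO vehicle, duplicates; qRT-PCR (Fluidigm array) of LPL mRNA vs housekeeping genes; bidirectional curve fit relative to DMSO baseline.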

[10] = read-out: MicroRNA 122 (MIR122), gene 406906; test: LTEA_HepaRG_MIR122: Life Technologies and Expression Analysis (LTEA) Assay for MicroRNA 122 (MIR122) using HepaRG (AID 2283516); also: the transcript read is the microRNA miR-122
In short: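 qRT-PCR read-out (TaqMan, Fluidigm array), normalized to three housekeeping genes; HepaRG cells dosed 48 h at 8 concentrations up to 100 uM in 0.5% DMSO, duplicate; gain or loss fitted against DMSO baseline.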

[11] = read-out: matrix metalloproteinase-10 (MMP10), MMP10 (gene 4319); test: LTEA_HepaRG_MMP10: Life Technologies and Expression Analysis (LTEA) Assay for matrix metalloproteinase-10 (MMP10) using HepaRG (AID 2283517)
In short: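 Transcript levels come from Fluidigm qRT-PCR normalized to three housekeeping genes, with curves fitted bidirectionally against 0.5% DMSO. Human HepaRG cells were dosed for 48 hours at concentrations up to 100 uM.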

MYC, MYC (gene 4609) = test: LTEA_HepaRG_MYC: Life Technologies and Expression Analysis (LTEA) Assay for MYC using HepaRG (AID 2283518)
In short: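 Expression changes were scored by TaqMan qRT-PCR with ACTB, GAPDH and POLR2A normalization. Cultures in serum-free induction medium received duplicate 8-point concentration series, highest 100 uM, for 48 h; DMSO (0.5%) served as baseline.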

[12] = read-out: matrix metalloproteinase-3 (MMP3), MMP3 (gene 4314); test: LTEA_HepaRG_MMP3: Life Technologies and Expression Analysis (LTEA) Assay for matrix metalloproteinase-3 (MMP3) using HepaRG (AID 2283519)
In short: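 qRT-PCR read-out of MMP3 mRNA (normalised to three housekeeping genes) in HepaRG liver cells after 48 h chemical exposure; 8-point half-log series, top 100 uM, 0.5% DMSO vehicle. Bidirectional curve fitting against DMSO baseline.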

[13] = read-out: Paternally Expressed 10 (PEG10), PEG10 (gene 23089); test: LTEA_HepaRG_PEG10: Life Technologies and Expression Analysis (LTEA) Assay for Paternally Expressed 10 (PEG10) using HepaRG (AID 2283520)
In short: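 qRT-PCR read-out: PEG10 mRNA normalised to three housekeeping genes, fitted bidirectionally against 0.5% DMSO vehicle. HepaRG cells received test chemicals for 48 h in serum-free induction medium, 8 points, top 100 uM, half-log steps.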

[14] = read-out: Protein phosphatase 2A (PPP2R4), PTPA (gene 5524); test: LTEA_HepaRG_PPP2R4: Life Technologies and Expression Analysis (LTEA) Assay for Protein phosphatase 2A (PPP2R4) using HepaRG (AID 2283522)
In short: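 HepaRG, 48 h exposure, 8-pt half-log series from 100 uM, 0.5% DMSO vehicle, duplicates. Readout: PPP2R4 mRNA, Fluidigm qRT-PCR, housekeeping-normalized. Bidirectional curve fit vs DMSO baseline.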

[15] = read-out: Phosphatase and tensin (PTEN), PTEN (gene 5728); test: LTEA_HepaRG_PTEN: Life Technologies and Expression Analysis (LTEA) Assay for Phosphatase and tensin (PTEN) using HepaRG (AID 2283523)
In short: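 HepaRG, 48 h exposure, 8-pt half-log series from 100 uM top, 0.5% DMSO vehicle, duplicates. Readout: Fluidigm qRT-PCR of PTEN transcript; housekeeping normalization (ACTB, GAPDH, POLR2A). Gain or loss fitted relative to DMSO baseline.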

[16] = read-out: Insulin-like growth factor-binding protein 1 (IGFBP1), IGFBP1 (gene 3484); test: LTEA_HepaRG_IGFBP1: Life Technologies and Expression Analysis (LTEA) Assay for Insulin-like growth factor-binding protein 1 (IGFBP1) using HepaRG (AID 2283508)
In short: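 HepaRG, 48 h, 8 conc. (max 100 uM, half-log), duplicates, 0.5% DMSO. Readout: TaqMan qRT-PCR, ACTB/GAPDH/POLR2A normalisation. Fit: bidirectional vs DMSO.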

[17] = read-out: Nuclear factor NF-kappa-B p105 subunit (Homo sapiens) (UniProt P19838); test: LTEA_HepaRG_NFKB1: Life Technologies and Expression Analysis (LTEA) Assay for Nuclear Factor Kappa B Subunit 1 (NFKB1) using HepaRG (AID 2283521);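 also: differentiated human HepaRG liver cells in serum-free induction medium; TaqMan qRT-PCR transcript normalised to ACTB GAPDH and POLR2A housekeeping genes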
In short: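 Human HepaRG cells receive eight half-log concentrations, highest 100 uM, for 48 h. NFKB1 expression is then quantified by qRT-PCR and analysed for up- or down-regulation relative to 0.5% DMSO vehicle.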

[18] = read-out: Intercellular Adhesion Molecule 1 (ICAM1), ICAM1 (gene 3383); test: LTEA_HepaRG_ICAM1: Life Technologies and Expression Analysis (LTEA) Assay for Intercellular Adhesion Molecule 1 (ICAM1) using HepaRG (AID 2283507)
In short: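 Using the human liver line HepaRG, compounds are tested in duplicate over 48 h at concentrations up to 100 uM. Expression is determined by TaqMan qRT-PCR, normalized to endogenous controls, and analysed relative to 0.5% DMSO vehicle.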

Measured: outcome

Chain of Nuclear factor NF-kappa-B p105 subunit (Homo sapiens) (P19838 whole entry, looked up): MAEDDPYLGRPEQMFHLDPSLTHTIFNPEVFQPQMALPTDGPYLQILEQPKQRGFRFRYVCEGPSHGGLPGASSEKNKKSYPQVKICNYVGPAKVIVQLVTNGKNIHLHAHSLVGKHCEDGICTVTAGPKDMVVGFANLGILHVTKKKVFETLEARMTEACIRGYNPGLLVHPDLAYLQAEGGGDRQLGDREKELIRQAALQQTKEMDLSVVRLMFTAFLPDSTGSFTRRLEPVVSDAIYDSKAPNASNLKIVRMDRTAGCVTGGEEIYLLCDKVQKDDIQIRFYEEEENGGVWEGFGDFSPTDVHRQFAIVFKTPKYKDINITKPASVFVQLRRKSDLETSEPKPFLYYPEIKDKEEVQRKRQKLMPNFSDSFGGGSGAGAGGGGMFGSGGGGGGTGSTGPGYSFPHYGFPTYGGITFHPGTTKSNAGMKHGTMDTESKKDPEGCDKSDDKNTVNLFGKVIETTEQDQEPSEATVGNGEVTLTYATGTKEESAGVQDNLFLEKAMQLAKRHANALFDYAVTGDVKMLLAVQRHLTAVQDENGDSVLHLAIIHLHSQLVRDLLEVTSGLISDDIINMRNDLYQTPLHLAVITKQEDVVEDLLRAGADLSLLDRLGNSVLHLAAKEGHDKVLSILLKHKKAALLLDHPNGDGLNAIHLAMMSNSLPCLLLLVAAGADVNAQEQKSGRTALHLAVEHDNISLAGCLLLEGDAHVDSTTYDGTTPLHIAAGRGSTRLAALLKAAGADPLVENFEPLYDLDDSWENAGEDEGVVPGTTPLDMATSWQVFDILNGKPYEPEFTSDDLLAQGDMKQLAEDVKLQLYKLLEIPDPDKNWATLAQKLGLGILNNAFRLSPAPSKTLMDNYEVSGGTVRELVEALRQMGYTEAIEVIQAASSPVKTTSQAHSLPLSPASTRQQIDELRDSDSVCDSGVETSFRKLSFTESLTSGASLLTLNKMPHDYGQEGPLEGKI

CCC(C)(C)C(=O)O[C@H]1C[C@@H](C)C=C2C=C[C@H](C)[C@H](CC[C@@H]3C[C@@H](O)CC(=O)O3)[C@H]21
not listed: [16] | [17] | [18]
inactive: all other assays above

CC[C@H](C)C(=O)O[C@H]1C[C@@H](C)C=C2C=C[C@H](C)[C@H](CC[C@@H]3C[C@@H](O)CC(=O)O3)[C@H]21
not listed: [4] | [5] | [10] | [13] | [18]
inactive: all other assays above

O=C(O)CCN(C1(C(=O)NO)CCCC1)S(=O)(=O)c1ccc(Oc2ccc(F)cc2)cc1
not listed: [4] | [10] | [12] | [16]
inactive: all other assays above
